Experimental findings from PubChem BioAssay (Tox21) are described below.

Where “and” joins values, the source holds several entries; their conditions need not be identical. Equal values may be shown once. Inconclusive results are not listed. A structure can be active in one record and inactive in another. Calls of active or inactive are those of the source. Unless noted, calls follow the shape of the dose curve; as a rule, active = well fitted curve in the direction sought with a large enough effect in the repeat runs; inconclusive = weak or mixed curves; inactive = no such curve, though single readings can be large; an effect the other way counts as inactive or inconclusive.

Experiment [1] concerns the target Retinoic acid receptor RXR-alpha (Homo sapiens) (UniProt P19793). As to the kind of experiment: qHTS assay to identify small molecule agonists of the RXR signaling pathway (AID 1159527; calls by dose curve; also: nearly all actives have a fitted effect of over 35% in size). The method, boiled down: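 Read-out: beta-lactamase FRET ratio (405 nm excitation, 460 and 530 nm emission) after 2 hr substrate loading at room temperature. Cells were RXR-alpha-UAS-bla HEK 293T treated with compounds for 16 hr in 2% charcoal-stripped FBS medium.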
(In qHTS, concentration-response curves come from the screen itself.)

Experiment [2] is described as follows: qHTS assay to identify small molecule agonists of the RXR signaling pathway - cell viability counter screen (AID 1159529). Also: series mostly up to about 77 µM; nearly all actives have a fitted effect of over 50% in size. The method, boiled down:
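HEK 293T RXRa-bla cells, 2% CS-FBS; 5 h settle; cpd 16 h 37 C, 5% CO2; CellTiter-Glo 30 min RT, luminescence. Tetraoctyl ammonium bromide as positive control.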

Experiment [3] is described as follows: qHTS assay to identify small molecule antagonists of the retinoid acid receptor (RAR) signaling pathway - cell viability counter screen (AID 1159551). Also: nearly all actives have a fitted effect of over 35% in size. The method, boiled down: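 Luminescent ATP quantitation (CellTiter-Glo) gave cell viability in C3RL4 cells exposed to test chemicals for 6 h at 37 C alongside 1 uM final retinol.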
The nature of experiment [4]: qHTS assay to identify small molecule antagonists of the retinoic acid receptor (RAR) signaling pathway (AID 1159552; also: nearly all actives have a fitted effect of over 50% in size; also: potency is read from the fitted curve at half-maximal effect). A digest of the protocol:
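Cells of the C3RL4 line were seeded, incubated overnight, then dosed with compounds in DMSO followed immediately by retinol (1 uM final). Six hours later luciferase detection reagent went in; signal was measured after 30 min at RT.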

Experiment [5] can be described thus: qHTS assay to identify small molecule agonists of the retinoic acid receptor (RAR) signaling pathway (AID 1159553). A digest of the protocol: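 Luminescence from a RARE-driven luciferase reporter in C3RL4 cells served as the read-out, measured after 30 min with detection reagent at room temperature. Compounds in DMSO were applied for 6 hr at 37 C following overnight seeding.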

Experiment [6] can be described thus: qHTS assay to identify small molecule antagonists of the estrogen related receptor (ERR) signaling pathway from Tox21 library - cell viability counter screen (AID 1224834). Also: nearly all actives have a fitted effect of over 30% in size. Also: potency is read from the fitted curve at half-maximal effect. The method, boiled down: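 Fluorescence from CellTiter-Fluor gives the viability read-out, taken 30 min after reagent addition. Before that, ERR cells seeded 6 h earlier were incubated with compounds for 17.5 h at 37 C.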

The nature of experiment [7]: qHTS assay to identify small molecule agonists of the constitutive androstane receptor (CAR) signaling pathway - cell viability counter screen (AID 1224836). Also: series mostly up to about 92 µM; nearly all actives have a fitted effect of over 45% in size. A digest of the protocol:
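HepG2-CYP2B6-hCAR, 2500 cells/well, 4 h pre-incubation; cpd 15 conc + PK11195 0.75 uM final; 23 h, 37 C/5% CO2; CellTiter-Fluor, fluorescence.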

Experiment [8] in a line: qHTS assay to identify small molecule antagonists of the constitutive androstane receptor (CAR) signaling pathway - cell viability counter screen (AID 1224837). Also: series mostly up to about 92 µM; nearly all actives have a fitted effect of over 45% in size. The method, boiled down:
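HepG2-CYP2B6-hCAR cells, 2500/well, 4 hr pre-incubation; compound titration, 15 conc.; CITCO 50 nM final; 23 hr, 37 C/5% CO2; CellTiter-Fluor, fluorescence intensity.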

For experiment [9], the target named is Nuclear receptor subfamily 1 group I member 3 (Homo sapiens) (UniProt Q14994). As to the kind of experiment: qHTS assay to identify small molecule antagonists of the constitutive androstane receptor (CAR) signaling pathway (AID 1224838).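 Also: HepG2 cells stably expressing hCAR with CYP2B6 luciferase reporter stimulated by CITCO; nearly all actives have a fitted effect of over 40% in size.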 The method, boiled down: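 HepG2-CYP2B6-hCAR cells; 4 h pre-incubation; cpd (15 conc) + CITCO 50 nM final; 24 h, 37 C/5% CO2; ONE-Glo, luminescence.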

Experiment [10] shares this target. As to the kind of experiment: qHTS assay to identify small molecule agonists of the constitutive androstane receptor (CAR) signaling pathway (AID 1224839). Also: nearly all actives have a fitted effect of over 15% in size. Also: potency is read from the fitted curve at half-maximal effect. A digest of the protocol: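 HepG2-CYP2B6-hCAR cells, 2500/well, 4 h pre-incubation; compounds 15 conc.; PK11195 0.75 uM final; 24 h, 37 C/5% CO2; ONE-Glo luciferase read.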
Experiment [11] in a line: qHTS assay to identify small molecule antagonists of the estrogen related receptor signaling pathway with the pleiotropic PPARgamma coactivator (PGC) from Tox21 10K library - cell viability counter screen (AID 1224840; active = well fitted cell-killing curve with a large enough effect in the repeat runs, not every such curve was filed as active; also: nearly all actives have a fitted effect of over 40% in size; also: potency is read from the fitted curve at half-maximal effect). A digest of the protocol: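 PGC/ERR cells, 2,000/well; 6 h pre-incubation 37 C/5% CO2; cpd in DMSO via pin tool; 17.5 h 37 C; CellTiter-Fluor, 30 min; fluorescence.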

A short description of experiment [12]: qHTS assay to identify small molecule antagonists of the estrogen related receptor signaling pathway with the pleiotropic PPARgamma coactivator (PGC) from Tox21 10K library (AID 1224841; call rule not given here; also: series mostly up to about 92 µM; actives are mostly falling curves and most rising ones were filed inactive; nearly all actives have a fitted effect of over 50% in size). A digest of the protocol: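 PGC/ERR cell line, 2,000 cells/well; 6 h pre-incubation 37 C/5% CO2; compounds (DMSO) pinned in; 18 h, 37 C; One-Glo, 30 min RT; luminescence.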

Experiment [13] is described as follows: qHTS assay to identify small molecule agonists of the estrogen related receptor signaling pathway with the pleiotropic PPARgamma coactivator (PGC) from Tox21 10K library (AID 1224842). Also: nearly all actives have a fitted effect of over 15% in size. Also: potency is read from the fitted curve at half-maximal effect. A digest of the protocol: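 PGC/ERR reporter cells (NTP line) were seeded 2,000 per well, rested 6 h at 37 C/5% CO2, then pin-dosed with compounds in DMSO for 18 h at 37 C; luciferase read by One-Glo luminescence after 30 min at room temperature.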

Experiment [14] is described as follows: qHTS assay to identify small molecule antagonists of the estrogen related receptor (ERR) signaling pathway - cell viability counter screen (AID 1224818).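 Also: series mostly up to about 46 µM; viability measured after 17.5 h of compound exposure.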 The method, boiled down:
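Multiplexed counter screen to separate cytotoxic compounds from true ERR modulators. ERR cells received DMSO-dissolved compounds after a 6 h pre-incubation, were exposed 17.5 h at 37 C, then assayed with CellTiter-Fluor fluorescence.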

The nature of experiment [15]: qHTS assay to identify small molecule antagonists of the estrogen related receptor (ERR) signaling pathway (AID 1224819;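 also: luminescence from an ERR-driven luciferase reporter measured with One-Glo reagent; series mostly up to about 46 µM; nearly all actives have a fitted effect of over 50% in size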). A digest of the protocol: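 Seed ERR cells 2,000/well; rest 6 h at 37 C/5% CO2; pin compounds in DMSO; incubate 18 h at 37 C; add One-Glo; wait 30 min at room temperature; measure luminescence.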
Experiment [16] is described as follows: qHTS assay to identify small molecule agonists of the estrogen related receptor (ERR) signaling pathway (AID 1224820). Also: potency is read from the fitted curve at half-maximal effect. A digest of the protocol: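 Quantitative HTS of the LOPAC library used NTP ERR reporter cells treated 18 h at 37 C. Signal is luminescence after One-Glo addition and a 30 min room-temperature incubation.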
Experiment [17] in a line: qHTS assay to identify small molecule antagonists of the estrogen related receptor signaling pathway with the pleiotropic PPARgamma coactivator (PGC) cell viability counter screen (AID 1224822; also: series mostly up to about 46 µM). A digest of the protocol:
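Cells: PGC/ERR, 2,000/well, 1536-well format. Pre-incubation 6 h, 37 C/5% CO2. Compound exposure 17.5 h, 37 C. Detection: CellTiter-Fluor, 30 min, fluorescence.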

Experiment [18] in a line: qHTS assay to identify small molecule agonists of the estrogen related receptor signaling pathway with the pleiotropic PPARgamma coactivator (PGC) (AID 1224823). Also: potency is read from the fitted curve at half-maximal effect. The method, boiled down:
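Cell-based luciferase assay in the NTP-supplied PGC/ERR line, 2,000 cells/well; 18 h compound exposure at 37 C, luminescence after One-Glo.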

Experiment [19] addresses Luciferin 4-monooxygenase (Photinus pyralis) (UniProt P08659). As to the kind of experiment: qHTS assay to identify small molecule inhibitors of firefly luciferase (AID 1224835). Also: nearly all actives have a fitted effect of over 25% in size. Also: potency is read from the fitted curve at half-maximal effect. The method, boiled down:
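Quantitative HTS format; KM concentrations of both substrates. Purified P. pyralis FLuc activity quantified from luminescence images.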

Retinoic acid receptor RXR-alpha (Homo sapiens), sequence (P19793 whole entry, looked up): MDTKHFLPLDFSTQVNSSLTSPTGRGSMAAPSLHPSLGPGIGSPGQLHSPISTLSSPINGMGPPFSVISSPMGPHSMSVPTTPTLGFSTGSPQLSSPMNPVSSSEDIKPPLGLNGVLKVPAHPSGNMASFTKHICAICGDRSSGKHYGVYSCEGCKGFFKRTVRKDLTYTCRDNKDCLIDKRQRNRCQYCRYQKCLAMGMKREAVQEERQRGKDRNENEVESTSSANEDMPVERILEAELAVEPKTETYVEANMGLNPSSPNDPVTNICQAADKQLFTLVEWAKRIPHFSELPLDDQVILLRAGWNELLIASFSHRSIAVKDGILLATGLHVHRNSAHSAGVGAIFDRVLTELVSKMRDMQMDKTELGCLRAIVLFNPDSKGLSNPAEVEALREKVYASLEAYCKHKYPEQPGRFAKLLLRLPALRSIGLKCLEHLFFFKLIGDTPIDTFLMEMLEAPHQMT
Nuclear receptor subfamily 1 group I member 3 (Homo sapiens), sequence (Q14994 whole entry, looked up): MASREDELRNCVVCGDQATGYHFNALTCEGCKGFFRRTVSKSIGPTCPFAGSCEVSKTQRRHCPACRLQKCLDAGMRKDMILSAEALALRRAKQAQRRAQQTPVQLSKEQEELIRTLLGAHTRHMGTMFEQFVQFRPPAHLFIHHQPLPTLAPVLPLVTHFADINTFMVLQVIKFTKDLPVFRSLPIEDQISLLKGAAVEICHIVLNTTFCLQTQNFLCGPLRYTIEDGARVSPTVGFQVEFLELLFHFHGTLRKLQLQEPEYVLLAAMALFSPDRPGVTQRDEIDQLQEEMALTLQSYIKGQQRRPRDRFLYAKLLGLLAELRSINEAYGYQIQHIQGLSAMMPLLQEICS
Luciferin 4-monooxygenase (Photinus pyralis), sequence (P08659 whole entry, looked up): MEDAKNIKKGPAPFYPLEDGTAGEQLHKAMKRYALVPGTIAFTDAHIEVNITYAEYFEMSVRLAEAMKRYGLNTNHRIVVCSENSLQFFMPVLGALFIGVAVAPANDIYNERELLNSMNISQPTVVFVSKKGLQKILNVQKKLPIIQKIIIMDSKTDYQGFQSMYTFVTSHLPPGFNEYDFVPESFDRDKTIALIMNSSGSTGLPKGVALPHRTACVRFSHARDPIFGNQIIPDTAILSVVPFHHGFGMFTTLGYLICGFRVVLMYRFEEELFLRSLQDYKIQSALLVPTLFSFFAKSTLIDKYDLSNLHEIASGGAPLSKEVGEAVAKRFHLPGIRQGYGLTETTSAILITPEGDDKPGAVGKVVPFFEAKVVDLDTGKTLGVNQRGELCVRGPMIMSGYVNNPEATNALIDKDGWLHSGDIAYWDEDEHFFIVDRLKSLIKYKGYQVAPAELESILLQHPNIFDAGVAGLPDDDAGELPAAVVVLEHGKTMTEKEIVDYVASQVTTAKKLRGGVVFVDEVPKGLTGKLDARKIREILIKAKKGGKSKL

With `Nc1ccc(O)c(C(=O)O)c1`, the Potency result in experiment [1], in [2], in experiment [4], in [6], in [7] and in experiment [8] was “inactive” each time. Besides, the Potency entry in experiment [9], in experiment [10], in experiment [11], in [12] and in [13] was “inactive” each time. In addition, the compound was called inactive in experiment [3] and in experiment [5].
On to `O=NO`, for which the Potency result in experiment [1], in experiment [2], in [4], in experiment [6], in [7] and in [8] was “inactive” each time. Moreover, the Potency entry in [9], in experiment [10] and in experiment [11] was “inactive” in each case. Also, the compound was classed as inactive in experiment [3] and in experiment [5].
In the case of `Cc1ccccc1C(OCCN(C)C)c1ccccc1` (centres undefined), the Potency entry in [2], in [4], in experiment [16], in [18], in [6] and in experiment [19] was “inactive” in each case. Moreover, the Potency result in experiment [7], in experiment [8], in experiment [9], in experiment [10], in experiment [11] and in experiment [13] was “inactive” each time. In addition, the call in [3], in experiment [5], in [14], in experiment [15] and in [17] was inactive.
Regarding `NNC(=O)c1ccncc1`, the Potency result in [1], in experiment [2], in experiment [6], in experiment [19], in [7] and in [8] was “inactive” throughout. The Potency entry in [9], in experiment [10], in experiment [11], in experiment [12] and in experiment [13] was “inactive” each time. In experiment [3], the compound was classed as inactive.
On to `Oc1ccc(/C=C/c2cc(O)cc(O)c2)cc1`, for which the Potency entry in experiment [1], in experiment [2], in experiment [7], in experiment [8], in experiment [9] and in experiment [11] was “inactive” in each case. Besides, the Potency entry in experiment [12] was “inactive”. Moreover, the call in [3], in experiment [15] and in experiment [17] was inactive. The Potency in experiment [4] was 49 µM (active) and 43.3 µM (active); in experiment [16], 3.62 µM (active); in experiment [18], 11.4 µM (active); in experiment [6], 21.9 µM (active) and 21.7 µM (active) and 26.6 µM (active); in experiment [10], 19.5 µM (active) and 21.7 µM (active) and 29.8 µM (active); in experiment [13], 5.5 µM (active) and 4.86 µM (active) and 10.6 µM (active).
Take `OC(Cn1cncn1)(Cn1cncn1)c1ccc(F)cc1F`: the Potency result in experiment [2], in experiment [6], in experiment [19], in experiment [7], in experiment [8] and in experiment [11] was “inactive” in each case. In addition, the Potency entry in experiment [12] was “inactive”. The compound was classed as inactive in experiment [3].
In the case of `NC(N)=O`, the Potency result in experiment [1], in [2], in experiment [6], in [19], in experiment [7] and in [8] was “inactive” throughout. In addition, the Potency result in experiment [9], in experiment [10] and in experiment [11] was “inactive” each time. For the same compound, the outcome in experiment [3] was inactive.
Take `O=C(O)c1cc(N=Nc2ccc(S(=O)(=O)Nc3ccccn3)cc2)ccc1O`: the Potency entry in experiment [1], in experiment [2] and in experiment [4] was “inactive” in each case. Moreover, the compound was called inactive in experiment [3] and in experiment [5]. Further, the Potency is 27.4 µM (active) and 27.3 µM (active) and 23.7 µM (active) in [6]; 71.3 µM (active) and inactive in experiment [19]; 30.7 µM (active) and inactive in [11].
Regarding `COc1c2occc2cc2ccc(=O)oc12`, the Potency entry in [1], in experiment [2], in experiment [4], in experiment [6], in experiment [7] and in experiment [8] was “inactive” throughout. Besides, in [11], the Potency result is “inactive”. The outcome in experiment [3] and in experiment [5] was inactive.
